What all share (settings): mRNA level, 48 h; actives raise or lower the signal
Read-out in test [1]: Early growth response protein 1 (EGR1) transcription factor, EGR1 (gene 1958)
Nature of the test: LTEA_HepaRG_EGR1: Life Technologies and Expression Analysis (LTEA) Assay for Early growth response protein 1 (EGR1) transcription factor using HepaRG (AID 2283490). The gist of the method:
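Differentiated human HepaRG cells in serum-free induction medium were exposed in duplicate for 48 h to eight concentrations (top 100 uM, half-log steps) in 0.5% DMSO. EGR1 mRNA was quantified by qRT-PCR, normalized to ACTB, GAPDH and POLR2A, and fitted bidirectionally versus DMSO.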

Read-out in test [2]: Ezrin (EZR), EZR (gene 7430)
Nature of the test: LTEA_HepaRG_EZR: Life Technologies and Expression Analysis (LTEA) Assay for Ezrin (EZR) using HepaRG (AID 2283491). An outline of the steps: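 Gain or loss of EZR mRNA is scored relative to 0.5% DMSO in human HepaRG cultures treated 48 h with test chemicals in duplicate, eight half-log concentrations from 100 uM.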

Read-out in test [3]: Cytochrome P450 3A7 (Homo sapiens) (UniProt P24462)
In words: LTEA_HepaRG_CYP3A7: Life Technologies and Expression Analysis (LTEA) Assay for CYP3A7 using HepaRG (AID 2283492). An outline of the steps: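 Cells were thawed, plated, cultured 48 h, then treated for a further 48 h with chemicals (eight-point half-log series from 100 uM, 0.5% DMSO). RNA was isolated and CYP3A7 expression quantified by qRT-PCR normalised to ACTB, GAPDH and POLR2A.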

Read-out in another test: CYP3A5 (gene 1577)
Nature of the test: LTEA_HepaRG_CYP3A5: Life Technologies and Expression Analysis (LTEA) Assay for CYP3A5 using HepaRG (AID 2283493). The gist of the method: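 mRNA induction or loss of CYP3A5 assessed in HepaRG after 48 h dosing, 100 uM top concentration, duplicate wells; TaqMan qRT-PCR with ACTB, GAPDH, POLR2A normalization; 0.5% DMSO as negative control.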

Read-out in test [4]: Fatty Acid-Binding Protein 1 (FABP1), FABP1 (gene 2168)
In words: LTEA_HepaRG_FABP1: Life Technologies and Expression Analysis (LTEA) Assay for Fatty Acid-Binding Protein 1 (FABP1) using HepaRG (AID 2283494). An outline of the steps:
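Differentiated human HepaRG cells were exposed in duplicate for 48 h in serum-free induction medium to 8-point half-log concentration series topping at 100 uM in 0.5% DMSO. FABP1 mRNA measured by TaqMan qRT-PCR, normalized to ACTB/GAPDH/POLR2A; bidirectional fit versus DMSO.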

Read-out in test [5]: Cytochrome P450 4A22 (Homo sapiens) (UniProt Q5TCH4)
In words: LTEA_HepaRG_CYP4A22: Life Technologies and Expression Analysis (LTEA) Assay for Cytochrome P450 4A22 (CYP4A22) using HepaRG (AID 2283495). The gist of the method: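 Cryopreserved HepaRG cells, plated and cultured 48 h, then switched to serum-free induction medium and treated 48 h (duplicates, up to 100 uM, half-log steps, 0.5% DMSO). Expression change of CYP4A22 was fitted bidirectionally against vehicle.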

Read-out in test [6]: Glutathione S-Transferase (GSTA2), GSTA2 (gene 2939)
In words: LTEA_HepaRG_GSTA2: Life Technologies and Expression Analysis (LTEA) Assay for Glutathione S-Transferase (GSTA2) using HepaRG (AID 2283497). The gist of the method:
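Human HepaRG cells, plated 48 h, then exposed in serum-free induction medium for 48 h to eight half-log concentrations up to 100 uM in 0.5% DMSO, duplicate. GSTA2 mRNA by qRT-PCR, normalized to ACTB/GAPDH/POLR2A; bidirectional fit versus DMSO.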

Read-out in test [7]: Glutamate-cysteine ligase catalytic (GCLC), GCLC (gene 2729)
In words: LTEA_HepaRG_GCLC: Life Technologies and Expression Analysis (LTEA) Assay for Glutamate-cysteine ligase catalytic (GCLC) using HepaRG (AID 2283498). An outline of the steps: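 Differentiated human HepaRG cells, plated 48 h then switched to serum-free induction medium, were exposed in duplicate for 48 h to 8 half-log concentrations topping at 100 uM in 0.5% DMSO. GCLC mRNA was quantified by qRT-PCR against ACTB, GAPDH and POLR2A.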

Read-out in test [8]: growth arrest and DNA damage 45 (GADD45G), GADD45G (gene 10912)
Nature of the test: LTEA_HepaRG_GADD45G: Life Technologies and Expression Analysis (LTEA) Assay for growth arrest and DNA damage 45 (GADD45G) using HepaRG (AID 2283499). An outline of the steps:
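Human hepatic HepaRG line treated 48 h with chemicals (eight concentrations, half-log steps from 100 uM); transcript induction or repression of GADD45G scored by qRT-PCR versus DMSO vehicle.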

Read-out in test [9]: Glutamate-cysteine ligase regulatory (GCLM), GCLM (gene 2730)
Nature of the test: LTEA_HepaRG_GCLM: Life Technologies and Expression Analysis (LTEA) Assay for Glutamate-cysteine ligase regulatory (GCLM) using HepaRG (AID 2283500). An outline of the steps: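 Human liver HepaRG cultures receive test chemicals for 48 hours at up to 100 uM in 0.5% DMSO. GCLM expression is measured by qRT-PCR and analysed for increases or decreases against vehicle.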

Read-out in test [10]: Heat shock 70 kDa protein 1 (HSPA1A), gene 3303
In words: LTEA_HepaRG_HSPA1A: Life Technologies and Expression Analysis (LTEA) Assay for Heat shock 70 kDa protein 1 (HSPA1A) using HepaRG (AID 2283502). The gist of the method:
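HSPA1A induction in human HepaRG liver cells is measured after 48 h of chemical treatment (100 uM maximum, 0.5% DMSO vehicle). Expression comes from qRT-PCR normalized to endogenous controls.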

Read-out in test [11]: Hypoxia-inducible factor 1-alpha (Homo sapiens) (UniProt Q16665)
In words: LTEA_HepaRG_HIF1A: Life Technologies and Expression Analysis (LTEA) Assay for Hypoxia-inducible factor 1 (HIF1A) Trancription factor using HepaRG (AID 2283503). The gist of the method:
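HepaRG, 48 h exposure, 8-pt half-log series from 100 uM, 0.5% DMSO vehicle, duplicates. Readout: HIF1A transcript by qRT-PCR (Fluidigm array), housekeeping-normalised. Bidirectional curve fit vs DMSO baseline.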

Read-out in test [12]: 3-Hydroxy-3-Methylglutaryl-CoA Synthase 2 (HMGCS2), HMGCS2 (gene 3158)
In words: LTEA_HepaRG_HMGCS2: Life Technologies and Expression Analysis (LTEA) Assay for 3-Hydroxy-3-Methylglutaryl-CoA Synthase 2 (HMGCS2) using HepaRG (AID 2283504). An outline of the steps: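 Expression of HMGCS2 in human HepaRG liver cells is measured by qRT-PCR 48 h after dosing (highest 100 uM, half-log series, 0.5% DMSO). Values come from bidirectional concentration-response fitting with DMSO as baseline.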

Read-out in the next test: HGF (gene 3082)
In words: LTEA_HepaRG_HGF: Life Technologies and Expression Analysis (LTEA) Assay for Hepatocyte Growth Facto (HGF) using HepaRG (AID 2283505). The gist of the method:
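Gain or loss of HGF mRNA in human HepaRG liver cells after 48 h chemical exposure; eight concentrations up to 100 uM with 0.5% DMSO vehicle, quantified by TaqMan qRT-PCR.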

Read-out in test [13]: Insulin Like Growth Factor 1 (IGF1), IGF1 (gene 3479)
Nature of the test: LTEA_HepaRG_IGF1: Life Technologies and Expression Analysis (LTEA) Assay for Insulin Like Growth Factor 1 (IGF1) using HepaRG (AID 2283506). The gist of the method:
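Using human HepaRG liver cells, IGF1 transcript induction or suppression is measured 48 h after dosing across eight concentrations capped at 100 uM. Values derive from bidirectional concentration-response fitting with DMSO as baseline.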

Read-out in test [14]: Intercellular Adhesion Molecule 1 (ICAM1), ICAM1 (gene 3383)
In words: LTEA_HepaRG_ICAM1: Life Technologies and Expression Analysis (LTEA) Assay for Intercellular Adhesion Molecule 1 (ICAM1) using HepaRG (AID 2283507). The gist of the method:
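Gain or loss of transcript in HepaRG hepatic cells is quantified by qRT-PCR after 48 h chemical exposure (up to 100 uM, half-log steps), with DMSO as baseline.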

Read-out in test [15]: Insulin-like growth factor-binding protein 1 (IGFBP1), IGFBP1 (gene 3484)
In words: LTEA_HepaRG_IGFBP1: Life Technologies and Expression Analysis (LTEA) Assay for Insulin-like growth factor-binding protein 1 (IGFBP1) using HepaRG (AID 2283508). The gist of the method: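 mRNA induction or loss was quantified by qRT-PCR after 48 h chemical exposure of human HepaRG cells, with 0.5% DMSO as vehicle and baseline. Concentration-response over eight points up to 100 uM.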

Read-out in test [16]: Interleukin 6 (IL6), IL6 (gene 3569)
Nature of the test: LTEA_HepaRG_IL6: Life Technologies and Expression Analysis (LTEA) Assay for Interleukin 6 (IL6) using HepaRG (AID 2283509). An outline of the steps:
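Differentiated human HepaRG cells, plated 48 h then switched to serum-free induction medium, were exposed in duplicate for 48 h to eight half-log concentrations up to 100 uM in 0.5% DMSO. IL6 mRNA measured by qRT-PCR, normalized to ACTB/GAPDH/POLR2A.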

Read-out in test [17]: Cytochrome P450 7A1 (Homo sapiens) (UniProt P22680)
Nature of the test: LTEA_HepaRG_CYP7A1: Life Technologies and Expression Analysis (LTEA) Assay for Cytochrome P450 7A1 (CYP7A1) using HepaRG (AID 2283496). The gist of the method: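 Gene expression endpoint in human HepaRG liver cells treated for 48 h with test chemicals (up to 100 uM, 0.5% DMSO). Values come from bidirectional concentration-response fitting versus DMSO.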

Read-out in test [18]: Glutathione S-transferase M3 (GSTM3), GSTM3 (gene 2947)
Nature of the test: LTEA_HepaRG_GSTM3: Life Technologies and Expression Analysis (LTEA) Assay for Glutathione S-transferase M3 (GSTM3) using HepaRG (AID 2283501). The gist of the method:
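Changes in GSTM3 expression, an oxidative-stress marker, were scored by bidirectional curve fitting against 0.5% DMSO vehicle. Human HepaRG cultures received chemicals for 48 h in duplicate, highest concentration 100 uM with half-log dilutions.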

The structures appear in SMILES notation. The source made the active and inactive calls. How the source made its calls: active means hit-call score of the fitted dose curve at least 0.9, where 1 is the maximum; inactive means score below 0.9.

Chain of Cytochrome P450 3A7 (Homo sapiens) (P24462 whole entry, looked up): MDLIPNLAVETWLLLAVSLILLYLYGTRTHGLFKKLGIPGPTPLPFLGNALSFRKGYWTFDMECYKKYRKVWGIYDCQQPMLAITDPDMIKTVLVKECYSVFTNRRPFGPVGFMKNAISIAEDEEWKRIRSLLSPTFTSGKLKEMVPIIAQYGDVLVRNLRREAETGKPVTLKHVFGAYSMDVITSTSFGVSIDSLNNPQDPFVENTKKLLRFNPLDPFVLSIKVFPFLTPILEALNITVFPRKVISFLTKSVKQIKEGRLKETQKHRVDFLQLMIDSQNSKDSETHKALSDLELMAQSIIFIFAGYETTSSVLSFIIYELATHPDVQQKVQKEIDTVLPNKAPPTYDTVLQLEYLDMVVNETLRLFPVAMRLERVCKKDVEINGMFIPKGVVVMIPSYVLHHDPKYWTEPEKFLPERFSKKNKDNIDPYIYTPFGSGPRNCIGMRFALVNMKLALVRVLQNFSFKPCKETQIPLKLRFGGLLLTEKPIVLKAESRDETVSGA
Chain of Hypoxia-inducible factor 1-alpha (Homo sapiens) (Q16665 whole entry, looked up): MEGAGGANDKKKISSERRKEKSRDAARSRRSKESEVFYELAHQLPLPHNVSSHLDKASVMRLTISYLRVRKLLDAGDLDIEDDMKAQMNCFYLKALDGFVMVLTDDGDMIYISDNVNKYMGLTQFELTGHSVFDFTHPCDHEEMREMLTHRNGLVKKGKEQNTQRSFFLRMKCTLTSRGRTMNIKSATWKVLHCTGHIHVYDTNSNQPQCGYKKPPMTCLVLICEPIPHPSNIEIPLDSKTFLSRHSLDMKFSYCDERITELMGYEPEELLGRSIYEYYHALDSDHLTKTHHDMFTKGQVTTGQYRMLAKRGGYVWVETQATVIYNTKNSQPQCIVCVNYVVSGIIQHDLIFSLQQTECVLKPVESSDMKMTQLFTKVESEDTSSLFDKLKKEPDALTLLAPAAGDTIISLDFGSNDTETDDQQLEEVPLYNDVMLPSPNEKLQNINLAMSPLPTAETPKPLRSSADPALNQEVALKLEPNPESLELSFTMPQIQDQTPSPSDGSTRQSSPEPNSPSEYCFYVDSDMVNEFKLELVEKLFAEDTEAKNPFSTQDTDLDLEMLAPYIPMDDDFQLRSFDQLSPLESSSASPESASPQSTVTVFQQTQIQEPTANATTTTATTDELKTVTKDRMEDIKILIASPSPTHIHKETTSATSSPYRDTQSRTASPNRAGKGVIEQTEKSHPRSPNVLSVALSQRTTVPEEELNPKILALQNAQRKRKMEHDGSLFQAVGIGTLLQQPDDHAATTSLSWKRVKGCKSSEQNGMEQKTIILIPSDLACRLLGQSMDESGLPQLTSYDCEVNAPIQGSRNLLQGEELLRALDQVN

As for `CCCCOC(=O)CC(CC(=O)OCCCC)(OC(C)=O)C(=O)OCCCC`, the call (in test [1]; in [2]; in test [3]; with CYP3A5 (gene 1577); in test [4]; in test [5]) was inactive. Moreover, the outcome in test [6], in [7], in [8], in test [9], in [10] and in [11] was inactive. In addition, the molecule was classed as inactive (in test [12]; in the test with HGF (gene 3082); in test [13]; in [14]; in [15]; in [16]).
For `CCOC(=O)O[C@H](C)OC(=O)c1ccc2c(c1)cc(C(=O)NC1CCN(C(C)C)CC1)n2Cc1cc(-c2ccc(Cl)s2)on1`, the molecule was called inactive (in test [1]; in test [2]; in [3]; with CYP3A5 (gene 1577); in [4]; in test [5]). Besides, the molecule was classed as inactive in [17], in test [6], in [7], in [8], in test [9] and in test [10]. Also, the molecule was called inactive in test [11], in test [12], in [13], in test [14], in test [15] and in [16].
Regarding `Cc1cccc2ccccc12`, the result (in test [1]; in [2]; in test [3]; with CYP3A5 (gene 1577); in test [4]; in test [5]) was inactive. The result in test [17], in [7], in test [8], in test [9], in test [18] and in [10] was inactive. Besides, the molecule was called inactive (in test [11]; in test [12]; with HGF (gene 3082); in test [13]; in [14]; in [15]). The result in test [16] was inactive.
For `O=C1c2ccccc2C(=O)N1CCc1noc(-c2ccc(CN3CCCCCC3)s2)n1`, the call (in test [1]; in [2]; in test [3]; with CYP3A5 (gene 1577); in [4]; in [5]) was inactive. Moreover, the molecule was called inactive in test [6], in test [7], in test [8], in test [9], in test [18] and in [10]. In addition, the molecule was classed as inactive (in test [11]; in test [12]; with HGF (gene 3082); in [13]; in test [14]; in [15]). For the same molecule, in test [16], the molecule was classed as inactive.
Regarding `CCCCCCCCCCCC[N+](C)(C)C`, the AC50 was 83.9 µM (active) in [1]; 83.7 µM (active) in test [2]; 86.6 µM (active) with CYP3A5 (gene 1577); 93.9 µM (active) in [4]; 85.8 µM (active) in [17]; 78 µM (active) in [8]. Also, the AC50 in test [9] was 84.1 µM (active); in test [10], 80.9 µM (active); in [11], 83.3 µM (active); in test [12] it was 95.9 µM (active); in [13], 77.5 µM (active); in test [14], 76.4 µM (active). For the same molecule, the figures for the AC50 in test [15] and in test [16] were 84.2 µM (active) and 77.8 µM (active), respectively. In addition, the call in test [3], in test [5] and in test [7] was inactive.
As for `CC/C(=C(/CC)c1ccc(O)cc1)c1ccc(O)cc1`, the AC50 in test [1] was 77.4 µM (active); with CYP3A5 (gene 1577), 50 µM (active); in test [4] it was 94.1 µM (active); in test [17], 84.8 µM (active); in test [7] it was 78.7 µM (active); in [8] it was 71.7 µM (active). Further, the AC50 in test [10] was 75.8 µM (active); in test [11], 85.7 µM (active); in [15], 66.6 µM (active); in test [16], 93 µM (active). The call in [2], in test [3], in test [5], in [9], in test [12] and in test [13] was inactive. The molecule was classed as inactive in [14].

Source of the values: PubChem BioAssay (EPA / NIEHS).
